Test results taken from PubChem BioAssay AID1626 (SRMLSC, 2009).
Among all 220,000 compounds or so, about 2,000 (0.91%) were called active. Not shown: some 2% with an inconclusive outcome. Rule as the data show it: inconclusive = inhibition above about 80% without an active follow-up result; inactive = below that; test concentration not stated here. A selection follows. Entries with a potency or affinity are not part of this list.

experiment: M. tuberculosis H37Rv growth inhibitors, H37Rv strain (AID 1626); conditions: active compounds read high, concentration not given here;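 also: bacteria incubated seven days before Alamar blue readout; 0% = bacteria only wells and 100% = bacteria with antibiotic wells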

SMILES	inhibition
CC(NC(=O)COC(=O)C1CSC2(C)CCC(=O)N12)C12CC3CC(CC(C3)C1)C2 (stereo unspecified)	-1.31% (inactive)
O=C(CN1CCN(Cc2ccccc2)CC1)N/N=C/c1ccccc1F	-1.58% (inactive)
Cn1cc(CNCc2cn(C)nc2-c2ccc(C3CCCCC3)cc2)cn1	8.48% (inactive)
COc1ccc(C(=O)c2ccc(Cl)cc2)cc1	6.37% (inactive)
CCOC(=O)C1CCN(S(=O)(=O)c2ccc(-n3cnnn3)c(C)c2)CC1	-3.24% (inactive)
O=C(COC(=O)c1ccc(Cl)nc1)NCc1ccco1	-2.82% (inactive)
Clc1cccc(Cl)c1Cn1nnc(N2CCCC2)n1	-4.55% (inactive)
O=C(CCCn1c(SCC(=O)c2ccc(Cl)cc2)nc2ccccc2c1=O)NCc1ccco1	-0.03% (inactive)
Cc1cc(C)c2cc(C)c(SCC(=O)NCc3ccco3)nc2c1	-6.87% (inactive)
CCc1ccccc1NC(=S)N1CCNC(=O)C1CC(=O)OC (stereo unspecified)	3.01% (inactive)
Cc1ccc(NC2=C(Cl)C(=O)OC2OC(C)C)cc1 (stereo unspecified)	-6.44% (inactive)
CCN(CC)S(=O)(=O)c1ccc(N2CCOCC2)c(NC(=O)c2ccc(NC(C)=O)cc2)c1	-0.34% (inactive)
CCCCN1/C(=C/c2ccc3ccccc3[n+]2CC)Sc2ccccc21	-5.31% (inactive)
CC(=S)/C=C1\Sc2ccccc2N1C	-6.98% (inactive)
NC(=O)C1=NOC(CNc2ncc(C(F)(F)F)cc2Cl)C1 (stereo unspecified)	-9.36% (inactive)
CCN(CC)S(=O)(=O)c1ccc(C(=O)N2CCc3ccccc32)cc1	-0.89% (inactive)
O=C(/C=C/c1ccccc1)NCc1cccnc1	-0.63% (inactive)
COc1c(C)cc(Br)cc1C(=O)Nc1ccccc1N1CCN(C(=O)c2ccccc2)CC1	19.8% (inactive)
O=C(Nc1ccccc1N1CCN(C(=O)c2ccccc2)CC1)c1cc(Br)ccc1Cl	8.71% (inactive)
Cc1cc(C)n2[nH]c(=O)c(N=Nc3cccc(C(F)(F)F)c3)c2n1	46.9% (inactive)
Cc1[nH]n(C2=NCCS2)c(=O)c1N=Nc1ccccc1	2.69% (inactive)
CN(c1ccccc1C(=O)N1CCN(Cc2ccc3c(c2)OCO3)CC1)S(C)(=O)=O	-0.54% (inactive)
COc1ccc(NC(=O)CCC(=O)OCc2ccc(C(=O)Oc3ccc(Cl)cc3)cc2)cc1	23.3% (inactive)
O=C(CCC(=O)OCc1cccc(C(=O)Oc2ccccc2)c1)Nc1cccc2ccccc12	4.16% (inactive)
CC(C)(C)Nc1c([N+](=O)[O-])c(=O)sc2ccccc12	-10.8% (inactive)
NC(=O)C1CCN(C(=O)c2ccc3c(=O)n(Cc4ccco4)c(SCC(=O)c4ccccc4)nc3c2)CC1	-1.82% (inactive)
